# Compound activity from PubChem BioAssay.
# BH1578 lux ind: inducers of Vibrio cholerae quorum light production without autoinducers, primary screen, BH1578 luxS cqsA deficient, single point. V. cholerae BH1578 lux reporter, luminescence, 6 h. actives 0.16% (n = 350,000). AID 588436, 2011. activation, % at 18.7 µM; in the data active = activation mostly above about 9.7%, no sharp cut-off
# CCHFV vOTU inh: CCHFV vOTU protease inhibitors, primary screen, biochemical, Pep-AMC substrate, fluorescence; Crimean-Congo hemorrhagic fever virus L polyprotein viral ovarian tumor (vOTU) protease …; inhibition, % at 11.5 µM; actives 0.55% (n = 370,000); AID 651958, 2012; in the data active = inhibition above about 30%; also: 0% = vehicle wells with enzyme and 100% = no enzyme wells
# TcdB GH inh: TcdB glycohydrolase inhibitors, primary screen, biochemical, single point, plate reader. Toxin B (Clostridioides difficile), P18177. TcdB glycohydrolase enzymatic assay. inhibition, % at 9.99 µM. actives 0.24% (n = 350,000). AID 652162, 2013; in the data active = inhibition above about 10%
# VHR inh abs: VHR1 phosphatase inhibitors, primary screen, biochemical, absorbance, uHTS; recombinant VHR phosphatase, pNPP absorbance; inhibition, % at 13.3 µM; actives 0.52% (n = 290,000); AID 1654, 2009; in the data active = inhibition above about 50%
# Target sequence (P51452 whole entry, looked up): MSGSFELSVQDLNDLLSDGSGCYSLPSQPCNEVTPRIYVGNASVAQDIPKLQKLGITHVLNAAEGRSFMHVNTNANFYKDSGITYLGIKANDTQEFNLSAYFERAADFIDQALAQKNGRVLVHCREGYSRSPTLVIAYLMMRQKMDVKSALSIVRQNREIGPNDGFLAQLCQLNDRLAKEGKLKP
# PriA SSB inh: inhibitors of Klebsiella pneumoniae PriA binding to SSB C-terminal tail, primary screen, biochemical, AlphaScreen; PriA–SSB C-terminal tail interaction (Klebsiella pneumoniae); inhibition, % at 33 µM; actives 0.6% (n = 430,000); AlphaScreen SSBct-PriA binding, biotinylated peptide; in the data active = inhibition mostly above about 37%, no sharp cut-off; inactive = mostly below about 20%;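 also: plate controls were negative control peptide for no effect and reference peptide for full effect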
# PrPC surface inh: inhibitors of human cell surface prion protein PrPC, primary screen, cell-based, TR-FRET. Major prion protein (Homo sapiens), P04156. TR-FRET read-out. inhibition, % at 13.8 µM. actives 0.43% (n = 370,000). AID 720596, 2013; in the data active = inhibition above about 24%; also: 0% = median of the test wells and 100% = reference compound wells
# * = called active by the depositor; i = inactive; nt = not tested or not shown. Shown are actives, neighbours in structure and some others; about 1.5% of the full set was active somewhere.
SMILES,BH1578 lux ind,CCHFV vOTU inh,TcdB GH inh,VHR inh abs,PriA SSB inh,PrPC surface inh
O=C(COC(=O)COc1ccc(Cl)cc1)NC1CCS(=O)(=O)C1 (stereo not drawn),-0.6,10.2,-0.4,nt,-5.9,0.3
O=C(Cc1csc2nc(-c3ccccc3)cn12)Nc1ccc2c(c1)OCCO2,nt,nt,nt,nt,44.0*,nt
S=C(NCc1cccc(Cl)c1)NC1Cc2ccccc2C1,nt,nt,nt,nt,-11.0,nt
O=C(CN1C(=O)/C(=C/c2ccco2)SC1=S)Nc1ccc(O)c(C(=O)O)c1,0.5,17.9,-0.6,-9.3,5.3,-6.3
CCn1c(C)nc2cc(C(=O)N/N=C/c3ccc(O)cc3)ccc21,-0.3,-3.2,13.8*,-8.5,nt,-9.1
COc1ccccc1CNc1ncnc2c1cnn2-c1ccccc1,-0.3,16.0,-2.7,25.8,46.1*,17.4
CC(C)C(=O)Nc1nnc(CCN2CCOCC2)s1,-0.2,-8.3,nt,51.2*,-5.3,-3.8
CC1(C)CC(=O)C=C(Nc2ccccn2)C1,i,10.9,nt,11.8,-7.3,-1.4
OCCCn1c(-c2ccccc2)csc1=Nc1ccccc1,-0.3,14.2,-2.8,-10.7,42.1*,6.2
Oc1cc(-c2ccncc2)cc2cccnc12,-0.2,17.6,-4.5,nt,55.4*,-15.8
CCOC(=O)c1cc2sc(C)cc2n1CC(=O)N1CCOCC1,1.7,12.0,nt,14.5,-1.5,6.8
CCN(CC)c1ccccc1,-0.3,1.1,-4.2,nt,-2.5,11.0
COc1ccc(C(NC(C)=O)c2cc(Cl)c3cccnc3c2O)cc1 (stereo not drawn),0.2,8.3,10.9*,4.1,42.6,28.4*
O=C(O)c1cc(NS(=O)(=O)c2ccc(NC3CCCCC3)c([N+](=O)[O-])c2)cc(C(=O)O)c1,-0.3,7.9,12.9*,15.8,-14.0,-5.9
O=C(CSc1n[nH]c(-c2ccccn2)n1)Nc1ccccc1F,-0.7,3.0,0.2,-24.8,49.8*,-7.5
Nc1nc(-c2ccccn2)cs1,nt,nt,nt,nt,94.0*,nt
O=C(CCc1csc(NC(=O)c2ccc(F)cc2)n1)NCCC1=CCCCC1,nt,nt,nt,nt,-5.0,nt
Cc1ccc2nc(N(CCCn3ccnc3)C(=O)C3COc4ccccc4O3)sc2c1 (stereo not drawn),nt,nt,nt,nt,35.0*,nt
O=C(COc1ccc(Cl)cc1Cl)Nc1c2c(nn1-c1ccccc1)CSC2,nt,nt,nt,nt,8.0,nt
Cc1cc(C)c(S(=O)(=O)c2ccc(C(C)(C)C)cc2)c(Cl)n1,-0.3,12.2,-1.2,52.6*,-6.3,-1.4
COc1ccc(OC)c2sc(N3CCN(C(=O)c4ccc5c(c4)CCCC5)CC3)nc12,nt,nt,nt,nt,29.0*,nt
COc1ccc(Nc2cc(C)nc3c(C)ccc([N+](=O)[O-])c23)cc1,nt,nt,nt,nt,111.8*,nt
Cc1ccccc1NC(=S)NCc1ccc2c(c1)cc(C)n2C,-0.2,-0.6,-0.6,-7.3,35.7,12.9
Nc1snc2c1CCC2,nt,nt,nt,nt,-7.0,nt
O=[N+]([O-])c1cccc(-c2csc(=Nc3ccccc3)n2N2CCOCC2)c1,nt,nt,nt,nt,64.0*,nt
SMILES,BH1578 lux ind,CCHFV vOTU inh,TcdB GH inh,VHR inh abs,PriA SSB inh,PrPC surface inh
COc1ccc(-c2nsc(SCC(=O)N3CCCCC3)n2)cc1,nt,nt,nt,nt,-12.0,nt
O=C(Nc1ccc(-c2ccc(N3CCCCC3)nn2)cc1)c1ccc2c(c1)OCO2,nt,nt,nt,nt,3.0,nt
Clc1ccc2nc(SCc3nnc(-c4ccccc4)o3)[nH]c2c1,i,-3.0,nt,3.6,-6.3,2.8
Cc1noc(Cc2ccccc2NC(=O)CNC(=O)c2ccccc2)n1,nt,nt,nt,nt,-11.0,nt
CCc1cc2cc(C)ccc2nc1SCC(=O)NNC(=O)c1ccco1,i,4.0,1.0,33.1,-15.3,15.5
COc1ccc(NCC(=O)NN=CC(C)c2ccccc2)cc1 (stereo not drawn),nt,nt,nt,nt,1.8,nt
O=C(Cn1cc(-c2nnc(-c3ccccc3)o2)c2ccccc21)N1CCOCC1,nt,nt,nt,nt,-4.0,nt
CCCCCCCCn1c(=O)[nH]c2ccccc21,nt,nt,nt,nt,-12.0,nt
O=C(NCc1cc2ccccc2o1)c1cc2n(n1)CCCO2,nt,nt,nt,nt,-13.0,nt
O=c1cc2c(nn1Cc1cccc(Cl)c1)-c1ccccc1CC2,i,12.2,nt,11.3,-17.1,-3.5
COc1ccc(/C=N/n2c(-c3cc(C)[nH]n3)n[nH]c2=S)cc1OC,-0.4,4.7,10.7*,5.4,nt,5.6
O=C(CCS(=O)(=O)c1ccc(Br)cc1)N1CCN(c2ccc(F)cc2)CC1,-0.3,26.1,2.0,50.4*,8.6,0.8
COC(=O)/C(C#N)=C/N(C)C,-0.7,12.2,-0.6,0.8,1.3,-2.0
O=C(N1CCOCC1)C12CC3CC(C1)CC(C(=O)N1CCOCC1)(C3)C2,5.6*,-6.6,nt,2.7,2.5,-1.0
CCCCCCOC(=O)CCc1c(C)nc(N)[nH]c1=O,i,-8.1,nt,52.3*,-4.6,-1.7
Cc1cc(C)cc(C(=O)Nc2nnc(N=Cc3ccc(Br)s3)s2)c1,nt,nt,nt,nt,71.0*,nt
N#C/C(=N\Nc1ccccc1[N+](=O)[O-])c1nc(-c2ccc(F)cc2)cs1,nt,nt,nt,nt,-11.0,nt
CC(=O)Nc1nc(C)c(Oc2ccc(Cl)cc2)c(=O)[nH]1,-0.6,-16.0,1.3,9.6,-8.4,-0.4
CN(CCO)c1ncnc2nc[nH]c12,-0.3,-2.1,0.2,20.6,104.2*,-1.2
CC[C@H](C)c1ccc(Cn2c(CO)nc3ccccc32)cc1,nt,nt,nt,nt,-6.0,nt
O=C(CN1CCN(c2ccccn2)CC1)Nc1ccccc1F,1.2,-11.5,1.6,57.0*,0.3,3.2
COc1cccc(NC(=O)C2CCCN(c3ccc(-n4ccnc4)nn3)C2)c1 (stereo not drawn),nt,nt,nt,nt,-2.0,nt
O=C1c2ccccc2-c2onc3ccc(NCc4ccco4)c1c23,i,nt,nt,41.4,78.2*,nt
COc1ccccc1-n1ncc2c(C(C)C)nnc(SCC(=O)Nc3ccc(C(C)=O)cc3)c21,nt,nt,nt,nt,13.0,nt
O=[N+]([O-])c1cc(Cl)c2cccnc2c1O,-0.8,23.1,1.8,16.6,66.6*,-15.8
O=C(CN1C(=O)COc2ccccc21)NCCN1CCCC1,i,4.9,0.8,50.4*,-3.6,4.2
COc1ccc(Nc2ccc(S(=O)(=O)N3CCCCC3)cc2[N+](=O)[O-])cc1OC,-0.2,2.0,nt,-6.9,69.8*,-7.5
O=C(O)c1cccc(O)c1C(=O)O,nt,nt,nt,nt,-13.0,nt
Cc1ccc(S(=O)(=O)N2CCN(CC(O)COc3cccc(Oc4ccccc4)c3)CC2)cc1 (stereo not drawn),nt,nt,nt,nt,10.0,nt
COc1ccc(-c2cnc(C(=O)Nc3ccc4cn[nH]c4c3)o2)cc1,nt,nt,nt,nt,-8.0,nt
